For 30 compounds, inhibition results are on record in PubChem BioAssay AID504329 (Southern Research Specialized Biocontainment Screening …, 2011).

The campaign covered roughly 340,000 compounds. About 1,000 (0.29%) were called active. Cut-off read from the data, not from the text of the source: inconclusive = inhibition above about 27% without an active follow-up result; inactive = below that. Only a sample is shown. Potency and affinity values are given separately.

This assay is described as follows: NS1A inhibition, H1N1 influenza, cell based functional assay (AID 504329). The following applies: percent inhibition, at 12.5 µM, active compounds read high.
As to `Cc1ccc(SCC(=O)NCc2ccccc2)cc1`, the inhibition is -3.04% (inactive).

`Cc1ccccc1NC(=O)N(C(C)C)C(C)C`: the inhibition is -12.5% (inactive).

For `O=C(Nc1ccccc1NC(=O)NC1CCCCC1)NC1CCCCC1`, the inhibition was 14% (inactive).

In the case of `Nc1c(NC2CCCCC2)c2ccccc2oc1=O`, the inhibition was 4.37% (inactive).

Consider `Cc1nc(NC(=O)c2cc3c(C)nn(-c4ccccc4)c3s2)sc1C(=O)Nc1ccccc1`, for which the inhibition is 0.17% (inactive).

Take `COc1ccc(N2CC(C(=O)N/N=C/c3ccccc3)CC2=O)cc1` (stereo not given): the inhibition is -7.3% (inactive).

Consider `CCCCC1(C)OC(=O)C(=Cc2ccc(N(C)C)cc2)C(=O)O1` (stereo not given), for which the inhibition was 0.99% (inactive).

Turning to `CN(C)c1ccc(-c2n(C)c3ccccc3[n+]2C)cc1`, the inhibition was 28.5% (inactive).

Take `C[n+]1c(-c2ccccc2)cc2c(=Cc3ccccc3)c3ccccc3n21`: the inhibition was -16.8% (inactive).

`CN(C)c1ccc(/C=N/c2cc(-c3ccccc3)nn2-c2ccccc2)cc1`: the inhibition was -1.42% (inactive).

`CN(C)c1ccc(/C=C2\SC(=O)N(CC(O)Cn3c4ccccc4c4ccccc43)C2=O)cc1` (stereo not given): the inhibition was -1.11% (inactive).

Consider `COc1ccc2c(c1)c(=O)cc(-c1ccccc1)n2C`, for which the inhibition is 0.17% (inactive).

As to `COc1ccc(-c2cc(-c3ccccc3)[n+](C)c(-c3ccccc3)c2)cc1`, the inhibition was -1.4% (inactive).

Regarding `CN(c1ccc(Cl)cc1)c1cc(=O)n(C)c2ccccc12`, the inhibition is 3.91% (inactive).

With `CC(C)(C)CN1CCNC[C@H]1Cc1cccc2ccccc12`, the inhibition is 4.41% (inactive).

Regarding `CNCC(O)c1cc(OCc2ccccc2)c(OCc2ccccc2)cc1F` (stereo not given), the inhibition is 2.8% (inactive).

On to `Cc1cc(Nc2cccc(F)c2)n2c(n1)nc1ccccc12`, for which the inhibition was -4.78% (inactive).

Regarding `CC(Sc1nnc(C2CC2)n1C1CC1)C(=O)c1ccc(F)cc1` (stereo not given), the inhibition was -11.2% (inactive).

As to `Clc1cccc(Cl)c1CSc1nnc([C@@H]2CCCN2)o1`, the inhibition was -1.85% (inactive).

`CC(=O)N1CCN(C(=O)COC(=O)CNC(=O)c2ccccc2C)CC1`: the inhibition is -1.13% (inactive).

Regarding `Cc1ccc(CNCC(O)(c2ccccc2)c2ccc(Cl)cc2)cc1` (stereo not given), the inhibition is 6.37% (inactive).

Turning to `Cn1c(SCC(=O)N2CCCC2=O)nnc1-c1ccccc1F`, the inhibition was 6.14% (inactive).

`CCOC(=O)c1cccc(NC(=O)c2ccc(N(C)C)cc2)c1`: the inhibition was 5.77% (inactive).

For `CN(C)c1ccc(C=c2c3ccccc3n3c2c2ccccc2[n+]3C)cc1`, the inhibition is 21% (inactive).

Turning to `COc1ccc(C(=O)c2ccc(N(C)C)cc2)c2ccccc12`, the inhibition was 11.2% (inactive).

As to `C[n+]1c(-c2ccccc2)cc(-c2ccc(O)cc2)cc1-c1ccccc1`, the inhibition was -0.313% (inactive).

On to `COc1cc(C=c2c3ccccc3n3c2cc(-c2ccccc2)[n+]3C)cc(OC)c1OC`, for which the inhibition was 6.14% (inactive).

`CCOC(=O)c1cc2c(C)n(-c3ccc(N(C)C)cc3)c(C)c2cc(C(=O)OCC)c1=O`: the inhibition was -3.74% (inactive).

With `CN(C)c1ccc(/C=C/c2nc3ccccc3c(=O)n2-c2ccc(C(=O)O)cc2)cc1`, the inhibition was -25.3% (inactive).

On to `CN(C)c1ccc(/C=C2\CCCc3c2nc2ccccc2c3C(=O)O)cc1`, for which the inhibition is 2.2% (inactive).
